NPC1 prom act: activates the NPC1 promoter; Huh7 NPC1 promoter luciferase reporter, 24 h; Potency, µM (top dose mostly 9.22 µM), for inactives: at the top dose activation, actives largely listed as activators; actives 2.4% (n = 320,000); AID 485313; also: % of control where 0% means no effect; nearly all actives have a fitted effect of over 60% in size
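Readout is luciferase luminescence, reflecting NPC1 promoter activation in stably transfected Huh7 cells after 24 h compound exposure at 37 °C in reduced-serum medium with 10% FBS.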
ELG1 repair inh: blocks ELG1-dependent DNA repair in HEK293T cells. AID 504467. HEK293T ELG1-luciferase reporter, luminescence, 16 h; DNA damage induced by 5-fluorouridine. Potency, µM (series often up to 46.1 µM), without a hit: top-dose activity change, negative = inhibition, actives largely listed as inhibitors. actives 2.3% (n = 330,000); also: % is scaled to controls: 0 for no effect and ±100 for the full control effect; nearly all actives have a fitted effect of over 55% in size
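Reporter activity after DNA damage by 5-fluorouridine is monitored. Compound-treated cells incubate 16 hr at 37 °C, then ONE-Glo is added for 30 min before luminescence reading.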
Rab9 prom act: activates the Rab9 promoter; Huh7 Rab9 promoter-luciferase reporter, luminescence, 24 h; actives 2.8% (n = 320,000); Potency, µM (top dose mostly 9.22 µM), inactives show at the top dose activation, negative = inhibition, actives largely listed as activators; also: % of control where 0% means no effect; nearly all actives have a fitted effect of over 60% in size
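Cells were plated at 1500 per well in reduced-serum medium with 10% FBS and left 2 h. Compound in DMSO was then added for 24 h at 37 °C. Reporter signal was read by luminescence after 10 min with luciferase detection reagent.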
FLuc modulator: firefly luciferase modulation, counter-screen for miR-21 project; purified FLuc, Km substrates, luminescence inhibition; Potency, µM (highest dose often 57.5 µM), inactives show top-dose activity change, negative = inhibition, actives largely listed as inhibitors; actives 6.9% (n = 360,000); AID 588342;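 also: plate controls were vehicle for no effect and reference inhibitor for full effect; nearly all actives have a fitted effect of over 55% in size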
Target sequence (P08659 whole entry, looked up): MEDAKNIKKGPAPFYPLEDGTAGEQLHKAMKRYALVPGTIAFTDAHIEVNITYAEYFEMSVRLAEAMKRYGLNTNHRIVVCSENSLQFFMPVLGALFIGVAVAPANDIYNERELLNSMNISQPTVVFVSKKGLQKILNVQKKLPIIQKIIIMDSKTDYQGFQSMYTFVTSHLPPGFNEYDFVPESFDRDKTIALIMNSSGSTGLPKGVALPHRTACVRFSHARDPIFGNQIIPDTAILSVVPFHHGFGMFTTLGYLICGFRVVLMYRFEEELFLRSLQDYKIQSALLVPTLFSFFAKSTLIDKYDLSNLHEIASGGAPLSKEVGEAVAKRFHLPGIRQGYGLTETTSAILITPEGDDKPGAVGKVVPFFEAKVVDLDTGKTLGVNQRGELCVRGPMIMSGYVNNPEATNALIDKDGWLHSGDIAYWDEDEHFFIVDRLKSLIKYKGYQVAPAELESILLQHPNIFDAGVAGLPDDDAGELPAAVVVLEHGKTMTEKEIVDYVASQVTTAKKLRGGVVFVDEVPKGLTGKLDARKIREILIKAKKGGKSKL
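Purified P. pyralis luciferase, 10 nM final, with Km-level 10 uM D-luciferin and 10 uM ATP in 50 mM Tris acetate pH 7.5, 10 mM Mg acetate, 0.01% Tween-20, 0.05% BSA; 6-point qHTS titration about 60 µM downward; luminescence read.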
ELG1 genotoxic: genotoxicity induction in ELG1-luciferase HEK293T cells; HEK293T ELG1-luciferase reporter, luminescence, 16 h; Potency, µM (top dose mostly 46 µM), without a hit: top-dose activity change, positive = activation, actives largely listed as activators; actives 1.3% (n = 330,000); AID 504466; also: % of control where 0% means no effect; nearly all actives have a fitted effect of over 60% in size
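Screening used a luciferase reporter fused to human ELG1 in HEK293T cells. Luminescence was read on a CCD plate imager after 16 hr exposure and 30 min ONE-Glo incubation.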
SMN2 splice up: enhancers of SMN2 splice variant expression | Potency, µM (doses to about 46.1 µM), without a hit: top-dose activity change, positive = activation, hits mostly activators | actives 2.8% (n = 210,000) | HEK293 SMN2-luciferase splicing reporter, luminescence, 30-36 h | AID 1458; also: % of control where 0% means no effect; nearly all actives have a fitted effect of over 55% in size
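HEK293 cells carry an SMN2 minigene-luciferase reporter in which exon 7 inclusion puts luciferase in frame. Cells were seeded at 2000 cells/well, attached for 10-12 hours, then exposed to compounds for 30-36 hours at 37C before ONE-Glo luminescence.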
* = called active by the depositor; ? = inconclusive; . = no result shown; [ ] = another dose, or the depositor's remark. Shown are actives, neighbours in structure and some others; about 9.2% of the full set was active somewhere. Calls follow the shape of the dose curve; as a rule, active = well fitted curve in the direction sought with a large enough effect; inconclusive = small, poorly fitted or top-dose-only effect, or another doubt; inactive = no such curve, though single readings can be large; an effect the other way counts as inactive or inconclusive. Potency is read from the fitted curve at half-maximal effect.

SMILES	NPC1 prom act	ELG1 repair inh	Rab9 prom act	FLuc modulator	ELG1 genotoxic	SMN2 splice up
CCOC(=O)C1=C(C)NC(=S)NC1c1ccc(-c2ccc(Cl)cc2)o1 (centres undefined)	2.0%	?	-8.4%	-10.0%	-5.2%	-22.4%
COc1cc(OC)cc(C(=O)NNC(=O)CCc2ccccc2)c1	-3.2%	-17.5%	-8.7%	-1.8%	0.6%	.
OCC1OC([S-])[C@H](O)C(O)C1O.[Au+] (some centres undefined)	.	.	.	.	.	-6.8%
O=C(O)Cc1sc(Nc2ccccc2Cl)nc1-c1ccccc1	.	.	.	3.38µM*	.	69.4%
COc1cc(OC)cc(-c2nc(-c3cccc(C)c3)no2)c1	.	.	.	?	.	-0.5%
Cc1cc(NS(=O)(=O)c2ccc(NC(=O)/C=C/c3cccc(Cl)c3)cc2)no1	-2.8%	3.1%	9.7%	?	3.0%	.
CCc1cccc(NCc2ccccc2-c2nnc(-c3ccccc3Cl)o2)c1	.	.	.	3.38µM*	.	-2.9%
COc1ccc(C(=O)Nc2ccc(N3CCOCC3)cc2)cc1S(=O)(=O)NC1CCCC1	-4.8%	?	-0.8%	-10.7%	-6.4%	-5.9%
Cc1cc(C)n2nc(-c3cccc(Br)c3)cc2n1	?	?	?	8.49µM*	?	.
CCNC(=S)N(Cc1ccco1)Cc1cc2cc3c(cc2[nH]c1=O)OCCO3	7.6%	?	-0.5%	-1.4%	1.2%	2.2%
CCOC(=O)C1CCN(C(=O)c2cccc(S(=O)(=O)N3c4ccccc4CC3C)c2)CC1 (centres undefined)	-4.9%	19.3%	-1.7%	-2.2%	-0.5%	.
O=C(Nc1cccc2ccccc12)/C(Cl)=C/c1ccccc1	1.8%	?	6.8%	12µM*	1.0%	10.1%
O=C(c1cc2cc(Br)ccc2o1)N1CCN(c2ccccc2)CC1	-1.4%	?	-0.6%	19µM*	?	.
COC(=O)c1ccc(C(NC(=O)OCc2ccccc2)/C(C)=C/[C@@H](C)C(=O)NC2CCCCC2)cc1 (some centres undefined)	.	.	.	.	.	-11.9%
Cc1cccc(Cc2cnc(NC(=O)C3=NCCN3)s2)c1	0.5%	?	25.0%	-0.5%	-7.5%	18.4%
N/C(=N\OC(=O)CCC1CCCC1)c1cccnc1	-0.5%	?	-0.2%	13.5µM*	6.2%	14.9%
CCOc1ccc(NS(=O)(=O)c2ccc(C(=O)NCCN3CCOCC3)cc2)cc1	1.2%	-1.6%	-4.6%	1.7%	-1.6%	.
COc1ccc(NC(=O)c2ccc(NC(=O)c3cccs3)cc2)cc1	-1.3%	?	-0.8%	-3.1%	20.6µM*	.
N#Cc1c(NC(=O)c2cccc(S(=O)(=O)Nc3ccc(C(=O)O)cc3)c2)sc2c1CCCC2	-1.3%	?	-0.1%	19µM*	7.6%	.
O=C(O)Cc1sc(-c2ccccc2)nc1-c1ccccc1	2.0%	12.5%	2.3%	?	0.1%	-1.5%
Cn1c(C(=O)NCc2ccccc2Cl)cc2sc(Cl)cc21	.	.	.	?	.	28.2µM*
COc1ccccc1CCNC(=O)C(=O)NCC(c1cccs1)S(=O)(=O)c1ccccc1 (centres undefined)	.	.	.	-10.4%	.	.
COc1ccc(S(=O)(=O)N(CCO)c2ccccc2CN(C)C/C=C/c2ccc(Cl)cc2)cc1	.	.	.	.	.	-67.0%
Cn1nc(C(=O)Nc2ccc(F)c(Cl)c2)c2c1-c1ccccc1S(=O)(=O)C2	.	.	.	-13.2%	.	.
COc1ccc(-n2nc(C(=O)NCC(=O)Nc3cc(OC)ccc3OC)c3ccccc3c2=O)cc1	-25.3%	13µM*	-8.5%	-0.1%	-16.3%	.
SMILES	NPC1 prom act	ELG1 repair inh	Rab9 prom act	FLuc modulator	ELG1 genotoxic	SMN2 splice up
CCCCOc1cccc(C(=O)N(Cc2ccc(Cl)cc2)C2CCS(=O)(=O)C2)c1 (centres undefined)	.	.	.	-3.6%	.	-25.8%
CCOC(=O)c1c(C)[nH]c(C)c1S(=O)(=O)N1CCCC(C(=O)NCc2ccc(Cl)cc2)C1 (centres undefined)	.	.	.	-10.4%	.	.
COc1cnc(-c2ccccn2)nc1Sc1ccc(F)cc1	-5.5%	20.6µM*	-0.4%	0.9%	-7.6%	-93.0%
CCOc1ccc(NC(=O)c2ccc(NC(=O)c3ccccc3Br)cc2)cc1	-0.7%	26.8%	-1.4%	-14.8%	?	.
Cc1cc(/C=C2\C(=N)N3N=C(S(C)(=O)=O)SC3=NC2=O)c(C)n1Cc1ccccc1	-4.2%	-17.4%	-4.0%	16.9µM*	0.7%	-15.1%
CCOC(=O)N1CCN(C(=O)CSc2nc(-c3cccc(C)c3)ns2)CC1	-0.7%	-1.9%	-6.6%	16.9µM*	-0.2%	-0.5%
CCOC(=O)c1ccc(NC(=O)N2CCCCCC2)cc1	1.12µM*	?	1.78µM*	8.49µM*	5.8µM*	.
Cc1cccc(C(=O)Oc2ccc(/C=N/NC(=O)c3ccc(O)cc3)cc2)c1	-2.4%	-0.2%	3.8%	?	5.4%	.
CCOC(=O)c1cnn(C(=O)c2ccccc2)c1N	-1.5%	1.0%	3.8%	19µM*	0.7%	-7.8%
CC(=O)N1CCOc2ccc(S(=O)(=O)Nc3ccc(C)cn3)cc21	3.9%	0.8%	-3.4%	0.7%	-1.2%	.
CCn1cc(C(=O)N2CCCC2)c(=O)c2cc(S(=O)(=O)N3CC(C)CC(C)C3)ccc21 (centres undefined)	1.2%	1.1%	-4.3%	0.0%	0.3%	.
Cc1cccc(-n2cc(CNCCN3CCOC3=O)c(-c3cccc(F)c3)n2)c1	-0.8%	1.2%	11.9%	9.53µM*	3.0%	.
O=C(Nc1cccc(NC(=O)c2ccc(Cl)cc2Cl)c1)c1cccnc1	-4.9%	-29.7%	-4.6%	13.5µM*	-9.4%	.
Cc1ccc(C)c(N2CCN(CC(=O)Nc3ccc([N+](=O)[O-])cc3C(=O)Nc3ccccc3F)CC2)c1	-4.0%	?	-2.6%	2.7%	-0.2%	-5.9%
O=C(Nc1cnc2ccccn2c1=O)c1ccc(F)cc1	2.51µM*	?	3.16µM*	16.9µM*	18.8%	11.2µM*
CC1CCCN(S(=O)(=O)c2ccc(NC(=O)C3CCN(C(=O)C(C)(C)C)CC3)cc2)C1 (centres undefined)	-6.8%	?	-11.3%	0.3%	-1.4%	.
Cn1cc(/C=N/NC(=O)c2ccccc2O)c2ccccc21	?	?	26.3%	4.78µM*	9.3%	.
Cc1cccc(NC(=O)N2CCC(N3CCN(Cc4ccccc4)C(=O)C3=O)CC2)c1C	.	.	.	3.7%	.	.
O=C(O)c1cc(N=Cc2c(O)c3ccccc3oc2=O)ccc1O	-3.2%	0.1%	-4.6%	7.57µM*	-6.6%	.
Cc1ccc(N2CC(NC(=O)c3ccc4c(c3)OCO4)CC2=O)cc1 (centres undefined)	.	.	.	-1.8%	.	.
O=C(COC(=O)c1ccc(Cl)nc1)Nc1nnc(-c2ccccc2)o1	-1.5%	7.3%	-1.2%	-18.6%	-6.5%	.
Cc1ccc(OCCCC(=O)Nc2ccc(Cl)c(S(=O)(=O)N3CCOCC3)c2)cc1	-13.8%	23.1µM*	-17.1%	-5.3%	-7.1%	.
CCOc1ccccc1NC(=O)c1cc2ccccc2oc1=O	3.16µM*	7.8%	1.12µM*	-17.2%	9.0%	.

Screens as filed in PubChem BioAssay.
